From PubChem BioAssay AID488969 (Vanderbilt High Throughput Screening Facility, 2010)
The full ranking holds about 110,000 compounds; the median of “z-score” is about -0.1, and the highest 2% start at about 2. This excerpt belongs to a sample that is enriched for the highest values. Activity calls are given as the source filed them.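 Rule for the calls: active = z-score in the third read window above 3 or below -3; inactive = the rest.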

These molecules were tested against Metabotropic glutamate receptor 8 (Rattus norvegicus) (UniProt P70579) (assay: rat mGluR8 modulators via GIRK flux, primary screen, cell-based, thallium flux, HTS (AID 488969)). Conditions: HEK293 rat mGluR8, GIRK (G protein-gated inwardly rectifying potassium channel) thallium flux, FluoZin2; at 10 µM; stronger effect = higher value.
Metabotropic glutamate receptor 8 (Rattus norvegicus), sequence (P70579 whole entry, looked up): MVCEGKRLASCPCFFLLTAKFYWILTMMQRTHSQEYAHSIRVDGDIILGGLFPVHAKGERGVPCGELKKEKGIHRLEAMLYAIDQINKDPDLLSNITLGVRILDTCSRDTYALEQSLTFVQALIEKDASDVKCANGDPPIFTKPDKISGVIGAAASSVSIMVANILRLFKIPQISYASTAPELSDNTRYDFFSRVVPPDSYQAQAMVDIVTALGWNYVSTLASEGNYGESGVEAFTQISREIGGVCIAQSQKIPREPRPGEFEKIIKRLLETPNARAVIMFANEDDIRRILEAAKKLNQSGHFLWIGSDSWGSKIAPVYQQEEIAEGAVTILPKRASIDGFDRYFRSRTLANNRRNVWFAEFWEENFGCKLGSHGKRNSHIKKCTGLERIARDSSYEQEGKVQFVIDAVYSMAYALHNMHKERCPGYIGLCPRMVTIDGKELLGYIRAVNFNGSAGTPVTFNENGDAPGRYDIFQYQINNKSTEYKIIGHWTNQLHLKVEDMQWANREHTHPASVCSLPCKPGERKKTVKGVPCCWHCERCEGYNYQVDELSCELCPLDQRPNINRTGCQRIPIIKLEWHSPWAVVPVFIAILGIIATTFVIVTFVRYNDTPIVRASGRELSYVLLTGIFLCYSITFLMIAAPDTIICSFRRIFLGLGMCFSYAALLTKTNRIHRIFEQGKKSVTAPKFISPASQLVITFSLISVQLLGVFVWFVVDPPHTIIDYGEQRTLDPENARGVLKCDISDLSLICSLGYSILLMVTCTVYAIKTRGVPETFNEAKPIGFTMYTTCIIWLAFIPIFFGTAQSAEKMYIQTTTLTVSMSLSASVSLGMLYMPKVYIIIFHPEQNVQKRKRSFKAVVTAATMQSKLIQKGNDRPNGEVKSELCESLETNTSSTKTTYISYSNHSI

With `Cc1ccc2nc(N3CCC(C(=O)N4CCC5(CC4)OCCO5)CC3)sc2c1` the z-score was 4.28 (active).
With `CC(C)Oc1cc(-n2c(=S)[nH]c3ccccc3c2=O)c(Cl)cc1Cl` the z-score was 12.9 (active).
For `COc1cc(-n2c(=S)[nH]c3ccccc3c2=O)c(Cl)cc1Cl`, the z-score was 6.65 (active).
For `Cn1cccc1CNCCc1ccccc1`, the z-score was 6.88 (active).
With `O=C(Nc1ccc(Cl)cc1)Nc1nccs1` the z-score was 8.34 (active).

Point of comparison: `Cn1cc(C(=O)Cc2ccccc2)c2ccccc21`, z-score 0.166. Against it:
- O=C(C1CCN(S(=O)(=O)c2ccccc2)CC1)N1CCC2(CC1)OCCO2 — higher, 0.255
- CCS(=O)(=O)N1CCC(C(=O)N2CCC3(CC2)OCCO3)CC1 — lower, 0.00257
- CC(C)CC(=O)NC(Oc1ccc(Cl)cc1)C(Cl)(Cl)Cl (stereo not given) — lower, -0.379
- CC1(C)CN2C(c3ccc(Cl)cc3)N2C1 (stereo not given) — lower, 0.161
- O=[N+]([O-])c1cc2c(cc1CNCCc1ccc3c(c1)OCO3)OCO2 — higher, 0.309
- c1ccc(CNCCc2ccc3c(c2)OCO3)nc1 — lower, -0.496
- c1ccc2c(CCNCc3ccc4c(c3)OCO4)c[nH]c2c1 — higher, 2.19
- Cc1noc(C)c1C(=O)N1CCC2(CC1)OCCO2 — lower, -0.294
- O=c1[nH]c2ccccc2c(=O)n1-c1cccc(Cl)c1 — lower, -0.0839
- COc1cc2[nH]c(=O)n(-c3ccccc3)c(=O)c2cc1OC — lower, -0.252
- COc1ccc(-n2c(=O)[nH]c3ccccc3c2=O)cc1 — higher, 0.343
- COc1cc2[nH]c(=O)n(-c3cccc(Cl)c3)c(=O)c2cc1OC — lower, -0.0317
- O=C(NC(Oc1ccccc1)C(Cl)(Cl)Cl)c1ccccc1 (stereo not given) — lower, -0.149
- CN(C(=O)Oc1ccc(Cl)c2cccnc12)c1ccccc1 — lower, -0.251
- CCOc1ccc(N=Cc2c(O)n(C(C)(C)C)c(=O)[nH]c2=O)cc1 — lower, -0.283
- CCOC(=O)C1C2NC(=O)N(Cc3ccccc3)C1(C)Oc1c(OC)cccc12 (stereo not given) — lower, 0.0221
- O=C(CN1C(=O)CN=C(c2ccccc2)c2ccccc21)NCc1ccco1 — lower, -0.206
- O=C(CN1C(=O)CN=C(c2ccccc2Cl)c2cc(Cl)ccc21)NCc1ccco1 — higher, 2.98
- CCC(C)C1N=C(c2ccccc2)c2cc(Cl)ccc2N(CC(=O)NCc2ccco2)C1=O (stereo not given) — lower, -0.0258
- OC(c1ccccc1)(c1ccccc1)c1ccncc1 — lower, -0.0666
- c1ccc(CCNCc2ccccc2)cc1 — lower, -0.78
- Cn1cccc1CNCCc1ccc(F)cc1 — lower, -0.24
- CCC(=NCCCN(CC)CC)c1c(O)n(C2CCCCC2)c(=O)[nH]c1=O — lower, -0.25
- N#Cc1c(Cl)nc(Cl)c2c1CCN(Cc1ccccc1)C2 — lower, -0.608
- Cc1ccc(OP(=O)(NCc2ccccc2)Oc2ccc(C)cc2)cc1 — lower, -0.00664
- OCC12CO[C@@H]3c4ccccc4[C@H](OC1)N32 (stereo not given in full) — lower, -0.0926
- O=C(Nc1ccc(Cl)cc1)O/N=C(\c1ccccc1)c1ccccn1 — lower, -0.375
- CON(C)C(=O)Nc1ccc(Cl)cc1 — higher, 0.516
- CCC(C)c1ccc(N2C(=O)NC(=O)/C(=C/c3cccn3CCOc3ccc(C)cc3)C2=O)cc1 (stereo not given) — higher, 0.272
- Cc1cc(C)c(-n2c(O)c(/C=N/N3CCCCC3c3cccnc3)c(=O)[nH]c2=O)c(C)c1 (stereo not given) — lower, -0.531
- Cc1nn(Cc2ccccc2)c(Cl)c1C(=O)OC(C)C(=O)Nc1ccc(F)cc1Cl (stereo not given) — lower, 0.0724
- CCCCc1nc(N2CCNCC2)c(C#N)c2c1CSC(C)(C)C2 — higher, 2.01
- COc1ccc(CCNC(=O)COC(=O)Cc2ccccc2)cc1 — lower, -0.0964
- O=P(OCC(F)(F)C(F)F)(N1CCCCC1)N1CCCCC1 — lower, -0.0155
- COC(=O)c1ccccc1-n1c(C)nc2ccccc2c1=O — lower, -0.159
- CC(C)CCn1c(=O)c(C(=O)Nc2ccccc2S(N)(=O)=O)c(O)c2ccccc21 — higher, 2
- CCCCCn1c(=O)c(C(=O)NCc2ccncc2)c(O)c2ccccc21 — lower, -1.2
- CCCCCn1c(=O)c(C(=O)Nc2c(C)n(C)n(-c3ccccc3)c2=O)c(O)c2ccccc21 — lower, -0.252
- NC12CN3CN(CN(C3)C1)C2 (tested in a mixture with another compound) — lower, -0.55
- CCN1CCN(CC(=O)c2c(C)n(Cc3ccccc3)c3ccc(OC)cc23)CC1 — higher, 0.191
- CC(C)NC(C)C(=O)C12CC3CC(CC(C3)C1)C2 (stereo not given) — lower, 0.115
- CC(NC1CCCCC1)C(O)C12CC3CC(CC(C3)C1)C2 (stereo not given) — higher, 2.39
- O=C(COC(=O)Cc1ccccc1)NC12CC3CC(CC(C3)C1)C2 — lower, -0.0902
- CCCCn1c(C)c(C(=O)O)c2cc(OC)ccc21 — lower, -0.364
- COCCCn1c(-c2ccc(OC)cc2)cc(C(=O)NC2CCCCCCC2)c1C — lower, -0.648
- COCCn1c(-c2ccccc2)cc(C(=O)O)c1C — higher, 2.06
- CCS(=O)(=O)N1CCCC(C(=O)N2CCC3(CC2)OCCO3)C1 (stereo not given) — lower, 0.0065
- CC(C)c1cccc(C(C)C)c1OCCn1ccnc1 — higher, 2.23
- CCOc1ccc(-n2c(O)c(C=NCCCn3ccnc3)c(=O)[nH]c2=O)cc1 — lower, 0.0171
- CCCCCSc1cc(OC)c(CCNC)cc1OC — lower, 0.115
- CCCCCCCSc1cc(OC)c(CCNC)cc1OC — higher, 2.15
- CCCCCSc1cc(OC)c(CCN)cc1OC — higher, 1.67
- O=C(C1CC(c2ccc(Cl)c(Cl)c2)=NO1)N1CCC2(CC1)OCCO2 (stereo not given) — higher, 0.509
- O=c1[nH]c(=O)n(Cc2ccccc2)c(O)c1C=Nc1ccc(CN2CCOCC2)cc1 — lower, -0.0494
